Results taken from PubChem BioAssay (EPA / NIEHS).
Activity calls are given as the source filed them. The calls were made as follows: active = hit-call score of the fitted dose curve at least 0.9, where 1 is the maximum; inactive = score below 0.9.

Legend:
Conditions in all cases: mRNA level, 48 h; actives raise or lower the signal
[1] = read-out: Cytochrome P450 (CYP24A1), CYP24A1 (gene 1591); assay: LTEA_HepaRG_CYP24A1: Life Technologies and Expression Analysis (LTEA) Assay for Cytochrome P450 (CYP24A1) using HepaRG (AID 2283478)
In short: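 mRNA of CYP24A1 quantified by TaqMan qRT-PCR (ACTB/GAPDH/POLR2A normalization) after 48 h chemical exposure of HepaRG cells, top concentration 100 uM, half-log steps, 0.5% DMSO vehicle, duplicates. Curves fitted bidirectionally against DMSO baseline.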

[2] = read-out: Cytochrome P450 (CYP1A2), CYP1A2 (gene 1544); assay: LTEA_HepaRG_CYP1A2: Life Technologies and Expression Analysis (LTEA) Assay for Cytochrome P450 (CYP1A2) using HepaRG (AID 2283479)
In short: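 CYP1A2 transcript measured by TaqMan qRT-PCR against three housekeeping genes after 48-hour chemical exposure of HepaRG cells. Eight-point half-log series topping at 100 uM in 0.5% DMSO, duplicates; gain or loss fitted relative to vehicle.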

[3] = read-out: cysteine-aspartic acid protease (CASP8), CASP8 (gene 841); assay: LTEA_HepaRG_CASP8: Life Technologies and Expression Analysis (LTEA) Assay for cysteine-aspartic acid protease (CASP8) using HepaRG (AID 2283480)
In short: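 CASP8 transcript measured by TaqMan qRT-PCR with ACTB/GAPDH/POLR2A normalization, after 48 h chemical exposure of HepaRG cells in serum-free induction medium. Eight concentrations, top 100 uM, half-log steps, 0.5% DMSO vehicle; fits in both directions versus DMSO.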

[4] = read-out: Cytochrome P450 (CYP2B6), CYP2B6 (gene 1555); assay: LTEA_HepaRG_CYP2B6: Life Technologies and Expression Analysis (LTEA) Assay for Cytochrome P450 (CYP2B6) using HepaRG (AID 2283481)
In short: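 CYP2B6 transcript level quantified by qRT-PCR against three housekeeping genes, fitted bidirectionally relative to DMSO. HepaRG cultures received chemicals for 48 h, 8-point half-log series from 100 uM in 0.5% DMSO, duplicate wells, serum-free induction medium.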

[5] = read-out: Cytochrome P450 2C19 (Homo sapiens) (UniProt P33261); assay: LTEA_HepaRG_CYP2C19: Life Technologies and Expression Analysis (LTEA) Assay for CYP2C19 using HepaRG (AID 2283482)
In short: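 CYP2C19 transcript levels by qRT-PCR, normalized to three housekeeping genes, in HepaRG cells after 48 h chemical exposure. Eight-point half-log series topping at 100 uM, 0.5% DMSO vehicle. Increases and decreases both fitted against DMSO.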

[6] = read-out: CYP2C8 (gene 1558); assay: LTEA_HepaRG_CYP2C8: Life Technologies and Expression Analysis (LTEA) Assay for CYP2C8 using HepaRG (AID 2283483)
In short: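 CYP2C8 expression measured by TaqMan qRT-PCR and normalized to three housekeeping genes. HepaRG cultures were treated for 48 h with an eight-point half-log series topping at 100 uM, vehicle 0.5% DMSO, duplicates; fitted both directions against DMSO.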

[7] = read-out: CYP2C9 (gene 1559); assay: LTEA_HepaRG_CYP2C9: Life Technologies and Expression Analysis (LTEA) Assay for CYP2C9 using HepaRG (AID 2283484)
In short: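 CYP2C9 transcript level, quantified by TaqMan qRT-PCR against three housekeeping genes, was fitted bidirectionally relative to 0.5% DMSO. HepaRG cultures were treated 48 h, in duplicate, at eight half-log concentrations topping at 100 uM.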

[8] = read-out: CYP2E1 (gene 1571); assay: LTEA_HepaRG_CYP2E1: Life Technologies and Expression Analysis (LTEA) Assay for CYP2E1 using HepaRG (AID 2283485)
In short: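 Readout is qRT-PCR of CYP2E1 mRNA, normalized to three housekeeping genes and fitted bidirectionally against 0.5% DMSO. HepaRG cells were dosed 48 h at eight concentrations, highest 100 uM with half-log dilutions.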

[9] = read-out: Cytochrome P450 3A4 (Homo sapiens) (UniProt P08684); assay: LTEA_HepaRG_CYP3A4: Life Technologies and Expression Analysis (LTEA) Assay for CYP3A4 using HepaRG (AID 2283487)
In short: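 Differentiated HepaRG cells in serum-free induction medium exposed in duplicate for 48 h to 8 half-log concentrations up to 100 uM in 0.5% DMSO. CYP3A4 mRNA measured by qRT-PCR normalized to ACTB, GAPDH and POLR2A; bidirectional fit versus DMSO.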

[10] = read-out: DNA damage-inducible transcript 3 (DDIT3), DDIT3 (gene 1649); assay: LTEA_HepaRG_DDIT3: Life Technologies and Expression Analysis (LTEA) Assay for DNA damage-inducible transcript 3 (DDIT3) using HepaRG (AID 2283488)
In short: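 Cells are human HepaRG liver cells treated for 48 h with eight half-log concentrations up to 100 uM in 0.5% DMSO. Transcript levels come from qRT-PCR normalized to three housekeeping genes, with activity fitted in both directions relative to vehicle.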

[11] = read-out: Pro-epidermal growth factor (Homo sapiens) (UniProt P01133); assay: LTEA_HepaRG_EGF: Life Technologies and Expression Analysis (LTEA) Assay for Epidermal growth factor (EGF) using HepaRG (AID 2283489)
In short: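 EGF transcript measured by Fluidigm TaqMan qRT-PCR with three housekeeping genes for normalization, 48 h after dosing HepaRG cultures in duplicate (top 100 uM, half-log steps, 0.5% DMSO vehicle). Gain or loss relative to DMSO fitted.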

[12] = read-out: Early growth response protein 1 (EGR1) transcription factor, EGR1 (gene 1958); assay: LTEA_HepaRG_EGR1: Life Technologies and Expression Analysis (LTEA) Assay for Early growth response protein 1 (EGR1) transcription factor using HepaRG (AID 2283490)
In short: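 EGR1 transcript levels quantified by qRT-PCR (Fluidigm arrays) against three housekeeping genes after 48 h chemical exposure of HepaRG cells. Eight-point half-log series topping at 100 uM, 0.5% DMSO vehicle, analyzed for gain or loss.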

[13] = read-out: Ezrin (EZR), EZR (gene 7430); assay: LTEA_HepaRG_EZR: Life Technologies and Expression Analysis (LTEA) Assay for Ezrin (EZR) using HepaRG (AID 2283491)
In short: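 Differentiated human HepaRG cells, 48 h after plating, were exposed in serum-free induction medium for 48 hours to eight half-log concentrations up to 100 uM in 0.5% DMSO. EZR mRNA was measured by TaqMan qRT-PCR, normalized to ACTB, GAPDH and POLR2A, and fitted bidirectionally against DMSO.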

[14] = read-out: CYP3A5 (gene 1577); assay: LTEA_HepaRG_CYP3A5: Life Technologies and Expression Analysis (LTEA) Assay for CYP3A5 using HepaRG (AID 2283493)
In short: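 Human HepaRG hepatic cells receive 48 h chemical treatment at eight concentrations (half-log steps from 100 uM) in 0.5% DMSO. Expression of CYP3A5 is quantified by Fluidigm qRT-PCR and normalized to three reference genes.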

[15] = read-out: Fatty Acid-Binding Protein 1 (FABP1), FABP1 (gene 2168); assay: LTEA_HepaRG_FABP1: Life Technologies and Expression Analysis (LTEA) Assay for Fatty Acid-Binding Protein 1 (FABP1) using HepaRG (AID 2283494)
In short: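 FABP1 expression by TaqMan qRT-PCR, normalised to three housekeeping genes, in HepaRG cells after 48 h chemical treatment. Eight-point half-log series topping at 100 uM in 0.5% DMSO, duplicates; gain or loss fitted relative to vehicle.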

[16] = read-out: Cytochrome P450 7A1 (Homo sapiens) (UniProt P22680); assay: LTEA_HepaRG_CYP7A1: Life Technologies and Expression Analysis (LTEA) Assay for Cytochrome P450 7A1 (CYP7A1) using HepaRG (AID 2283496)
In short: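 HepaRG, 48 h exposure, 8-pt half-log series from 100 uM, 0.5% DMSO vehicle, duplicates. Readout: TaqMan qRT-PCR mRNA vs three housekeeping genes; bidirectional curve fit against DMSO baseline.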

[17] = read-out: CYP4A11 (gene 1579); assay: LTEA_HepaRG_CYP4A11: Life Technologies and Expression Analysis (LTEA) Assay for CYP4A11 using HepaRG (AID 2283486)
In short: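 Readout is CYP4A11 transcript level by qRT-PCR, normalized to three housekeeping genes and fitted bidirectionally against 0.5% DMSO. Human HepaRG cells were treated 48 h, in duplicate, with an 8-point half-log series topping at 100 uM.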

[18] = read-out: Cytochrome P450 4A22 (Homo sapiens) (UniProt Q5TCH4); assay: LTEA_HepaRG_CYP4A22: Life Technologies and Expression Analysis (LTEA) Assay for Cytochrome P450 4A22 (CYP4A22) using HepaRG (AID 2283495)
In short: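 Gene expression measured by qRT-PCR against three housekeeping genes (ACTB, GAPDH, POLR2A), with gain or loss fitted relative to 0.5% DMSO vehicle. HepaRG cultures received 48 h chemical treatment, top concentration 100 uM, half-log steps, duplicate wells.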

[19] = read-out: Glutathione S-Transferase (GSTA2), GSTA2 (gene 2939); assay: LTEA_HepaRG_GSTA2: Life Technologies and Expression Analysis (LTEA) Assay for Glutathione S-Transferase (GSTA2) using HepaRG (AID 2283497)
In short: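 GSTA2 transcript levels came from Fluidigm TaqMan qRT-PCR normalized to three housekeeping genes, fitted in both directions against DMSO. HepaRG cultures received chemicals for 48 h in serum-free induction medium (0.5% DMSO), 8 half-log concentrations up to 100 uM, duplicate.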

[20] = read-out: Cytochrome P450 3A7 (Homo sapiens) (UniProt P24462); assay: LTEA_HepaRG_CYP3A7: Life Technologies and Expression Analysis (LTEA) Assay for CYP3A7 using HepaRG (AID 2283492)
In short: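 CYP3A7 transcript measured by qRT-PCR (ACTB, GAPDH, POLR2A normalization) after 48 h chemical exposure of HepaRG cells in duplicate. Eight half-log concentrations, maximum 100 uM, 0.5% DMSO vehicle; bidirectional curve fitting against DMSO baseline.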

Measured: AC50

Chain of Cytochrome P450 2C19 (Homo sapiens) (P33261 whole entry, looked up): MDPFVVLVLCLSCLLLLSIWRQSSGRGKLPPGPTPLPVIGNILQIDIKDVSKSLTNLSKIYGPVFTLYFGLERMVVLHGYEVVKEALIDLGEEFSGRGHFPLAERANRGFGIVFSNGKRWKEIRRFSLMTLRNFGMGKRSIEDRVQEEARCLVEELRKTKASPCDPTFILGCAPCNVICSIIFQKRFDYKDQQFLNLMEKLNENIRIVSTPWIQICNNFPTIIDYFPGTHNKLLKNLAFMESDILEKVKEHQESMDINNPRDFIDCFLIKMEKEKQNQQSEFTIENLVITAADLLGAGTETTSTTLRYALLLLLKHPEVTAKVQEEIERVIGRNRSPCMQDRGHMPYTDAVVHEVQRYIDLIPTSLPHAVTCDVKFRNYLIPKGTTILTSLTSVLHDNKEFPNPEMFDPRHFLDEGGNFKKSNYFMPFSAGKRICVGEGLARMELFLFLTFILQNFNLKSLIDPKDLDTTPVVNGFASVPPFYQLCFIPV
Chain of Cytochrome P450 3A7 (Homo sapiens) (P24462 whole entry, looked up): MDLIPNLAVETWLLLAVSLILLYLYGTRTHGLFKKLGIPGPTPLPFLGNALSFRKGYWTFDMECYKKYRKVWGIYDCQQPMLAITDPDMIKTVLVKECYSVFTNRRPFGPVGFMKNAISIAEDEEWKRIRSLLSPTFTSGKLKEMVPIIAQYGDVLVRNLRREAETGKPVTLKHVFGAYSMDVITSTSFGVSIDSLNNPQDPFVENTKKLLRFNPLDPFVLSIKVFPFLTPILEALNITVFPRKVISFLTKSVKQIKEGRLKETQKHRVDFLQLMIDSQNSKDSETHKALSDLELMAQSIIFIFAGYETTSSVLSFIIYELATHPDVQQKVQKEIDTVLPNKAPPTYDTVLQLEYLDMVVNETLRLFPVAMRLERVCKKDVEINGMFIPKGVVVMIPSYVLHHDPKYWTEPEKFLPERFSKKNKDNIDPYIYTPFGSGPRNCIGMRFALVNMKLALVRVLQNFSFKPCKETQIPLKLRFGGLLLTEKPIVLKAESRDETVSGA
Chain of Cytochrome P450 3A4 (Homo sapiens) (P08684 whole entry, looked up): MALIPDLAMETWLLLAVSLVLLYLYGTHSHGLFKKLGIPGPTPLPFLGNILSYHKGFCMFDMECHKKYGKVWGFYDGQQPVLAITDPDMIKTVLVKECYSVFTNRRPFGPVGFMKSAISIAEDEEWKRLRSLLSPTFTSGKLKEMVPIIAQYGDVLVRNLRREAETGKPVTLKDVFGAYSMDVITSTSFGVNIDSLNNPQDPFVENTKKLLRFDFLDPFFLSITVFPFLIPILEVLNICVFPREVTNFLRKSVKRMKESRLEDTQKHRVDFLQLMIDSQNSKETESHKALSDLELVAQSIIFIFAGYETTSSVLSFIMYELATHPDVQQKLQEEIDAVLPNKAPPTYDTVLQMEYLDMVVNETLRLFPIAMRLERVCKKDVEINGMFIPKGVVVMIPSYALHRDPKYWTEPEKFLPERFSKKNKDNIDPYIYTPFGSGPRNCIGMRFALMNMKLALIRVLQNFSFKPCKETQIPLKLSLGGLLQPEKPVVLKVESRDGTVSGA

CCCCN(CCCC)CCCC
not listed: [17] | [18] | [19] | [20]
inactive: all other assays above

CCCCC(CC)COC(=O)CC(C(=O)OCC(CC)CCCC)S(=O)(=O)O (stereo not given)
active: [2] 15.8 µM | [3] 81.6 µM | [4] 15.8 µM | [5] 89.9 µM | [6] 15.8 µM | [7] 88.1 µM | [12] 85.5 µM | [14] 82.9 µM | [15] 91.6 µM | [16] 92 µM
inactive: [1] | [17] | [13] | [18]

Clc1cc(Cl)c(Cl)cc1Cl
not listed: [8] | [17] | [18] | [20]
inactive: all other assays above

Cc1ccc(Cl)cc1
not listed: [1] | [18] | [20]
inactive: all other assays above

Cc1ccc(C)c(C)c1
not listed: [1] | [10] | [20]
inactive: all other assays above

Cc1ccc2ncccc2c1
active: [4] 13.2 µM
not listed: [8] | [10] | [11] | [17] | [19]
inactive: all other assays above

NC(=O)Cn1c(=O)cc(CCN2CCN(c3nccc4sccc34)CC2)c2ccc(F)cc21
active: [7] 78 µM | [17] 65.4 µM | [9] 5.56 µM | [15] 12.3 µM | [18] 62.7 µM | [16] 21.5 µM
not listed: [8] | [10] | [19] | [20]
inactive: all other assays above

CNC(=O)[C@H]1O[C@@H](n2cnc3c(NCc4cc(Cl)ccc4OCc4cc(C)no4)ncnc32)[C@H](O)[C@@H]1N
not listed: [1] | [10] | [11] | [18] | [19] | [20]
inactive: all other assays above

O=C(OCCCCCOC(=O)c1ccccc1)c1ccccc1
active: [2] 1.58 µM | [3] 0.942 µM | [4] 0.969 µM | [5] 2.44 µM | [6] 0.726 µM | [10] 1.38 µM | [20] 2.31 µM | [18] 2.98 µM
not listed: [8] | [11] | [17]
inactive: all other assays above

CCOc1ccc2c(c1)C(C)=CC(C)(C)N2
active: [2] 13 µM | [4] 0.551 µM | [8] 30 µM | [9] 1.73 µM | [20] 1.12 µM | [15] 50 µM | [16] 33.3 µM
not listed: [5] | [10] | [18]
inactive: all other assays above

CCCCCCCCCCC
not listed: [1] | [17] | [18]
inactive: all other assays above

O=c1c(O)c(-c2ccc(O)c(O)c2)oc2cc(O)cc(O)c12
active: [2] 0.806 µM | [17] 50 µM
not listed: [1] | [11] | [20]
inactive: all other assays above

Nc1ccccc1N
inactive: [3] | [13]
active: [2] 2.19 µM | [4] 69 µM | [5] 71.8 µM | [6] 78.3 µM | [7] 71 µM | [8] 73.1 µM | [17] 66.5 µM | [12] 30 µM | [14] 51.3 µM | [15] 72.6 µM | [18] 64.6 µM | [16] 79.9 µM

CC=Cc1ccc(O)c(OC)c1
not listed: [8] | [17] | [18] | [19]
inactive: all other assays above

COc1cc(C=O)ccc1O
not listed: [8] | [10] | [20]
inactive: all other assays above
